In PubChem BioAssay (NCI):
The panel holds about 83,000 compounds, 20% with a hit somewhere; the sample as a whole holds those more often.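 Negative percent growth values reflect cell death: -40 means 40% of the cells present at the start died, and -100 means all died.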 Unmarked numbers belong to inactive results. The source made the active and inactive calls. Rule for the calls: active = growth percent below 10; inactive = the rest.

Tests used:
Experiment in all cases: NCI-60 one-dose screen, 48 h (100 = growth as untreated, 0 = no growth, -100 = all killed)
Settings in all cases: 10 µM
NCI-H23 lung = tested on: NCI-H23 lung
NCI-H226 lung = tested on: NCI-H226 lung
NCI-H322M lung = tested on: NCI-H322M lung
HOP-62 NSCLC = tested on: HOP-62 NSCLC
NCI-H460 lung = tested on: NCI-H460 lung
HOP-92 NSCLC = tested on: HOP-92 NSCLC
NCI-H522 lung = tested on: NCI-H522 lung
A549/ATCC NSCLC = tested on: A549/ATCC NSCLC
786-0 renal = tested on: 786-0 renal
COLO 205 colon = tested on: COLO 205 colon
DU-145 prostate = tested on: DU-145 prostate
K-562 leukemia = tested on: K-562 leukemia
MALME-3M melanoma = tested on: MALME-3M melanoma
MDA-MB-231 breast = tested on: MDA-MB-231 breast
SF-268 CNS = tested on: SF-268 CNS
SF-295 CNS = tested on: SF-295 CNS
SF-539 CNS = tested on: SF-539 CNS
UACC-257 melanoma = tested on: UACC-257 melanoma
M14 melanoma = tested on: M14 melanoma

SMILES	growth (NCI-H23 lung)	growth (NCI-H226 lung)	growth (NCI-H322M lung)	growth (HOP-62 NSCLC)	growth (NCI-H460 lung)	growth (HOP-92 NSCLC)	growth (NCI-H522 lung)	growth (A549/ATCC NSCLC)	growth (786-0 renal)	growth (COLO 205 colon)	growth (DU-145 prostate)	growth (K-562 leukemia)	growth (MALME-3M melanoma)	growth (MDA-MB-231 breast)	growth (SF-268 CNS)	growth (SF-295 CNS)	growth (SF-539 CNS)	growth (UACC-257 melanoma)	growth (M14 melanoma)
O=C(CNc1nc(-c2ccccc2)cs1)Nc1ccc([N+](=O)[O-])cc1Cl	0.556% (active)	31.5%	60.3%	42.4%	51.6%	29%	-19.1% (active)	44.1%	38.1%	60.7%	54.8%	12.2%	24%	10.8%	29.6%	34.2%	2.17% (active)	58.5%	34.4%
CCOc1ccc2ncc(C#Cc3cncc(C(=O)Nc4ccc(CN5CCN(C)CC5)c(C(F)(F)F)c4)c3)n2n1	-70% (active)	-59.1% (active)	-76% (active)	-46.8% (active)	-52.9% (active)	-46.6% (active)	-41.3% (active)	-33.9% (active)	-43.8% (active)	-45.8% (active)	-96.7% (active)	4.86% (active)	-81.9% (active)	-88.9% (active)	-49.4% (active)	-88.5% (active)	-97.9% (active)	-62.2% (active)	-73% (active)
C=C[C@@]12CN3CC[C@]1(O)[C@@](C(=O)OC)(CO2)c1[nH]c2ccccc2c1C3	78%	83.1%	93.7%	99.5%	87.2%	54.9%	22.3%	87.6%	84%	33.7%	68.3%	33.9%	95.5%	76.9%	85.3%	71%	71.9%	49.7%	64.4%
O=c1[nH]c2ccccc2cc1CSc1ccc(Nc2nccc(-c3ccc(C(F)(F)F)cc3)n2)cc1	35.3%	-27.2% (active)	23.8%	-14% (active)	2.12% (active)	-1.46% (active)	28.3%	-16.8% (active)	-49.7% (active)	18%	32.3%	54.9%	6.21% (active)	11.9%	40.4%	-62.6% (active)	12%	90%	80.1%
COc1cnc2c(c1)C(=O)c1c-2n(CCCNC(C)C)c(=O)c2cc(OC)c(OC)cc12	26.9%	41.4%	46.5%	16.7%	16%	60.9%	41.3%	46.6%	22.9%	39.2%	16.4%	5.04% (active)	88.7%	23.1%	41.8%	13.3%	-63% (active)	90.1%	45.3%
N#Cc1ccc(-c2nn(-c3ccc(C(=O)O)cc3)cc2CNc2ccc(Cl)cc2)cc1	73.3%	85%	88.8%	81.3%	93.1%	133%	81.3%	84.6%	87.2%	142%	97.6%	69.4%	102%	90.6%	78.6%	63.3%	80.1%	97.8%	83.4%
COc1ccc2ncc(C#Cc3cncc(C(=O)Nc4ccc(CN5CCN(C)CC5)c(C(F)(F)F)c4)c3)n2n1	-80.9% (active)	-68.4% (active)	-98% (active)	-61% (active)	-75.3% (active)	-72% (active)	-65.5% (active)	-51.7% (active)	-55.7% (active)	-63.8% (active)	-100% (active)	-9.3% (active)	-93.6% (active)	-95.8% (active)	-64.5% (active)	-97.5% (active)	-100% (active)	-62.2% (active)	-80.2% (active)
COc1cc2c3c(n(CCCN4CCOCC4)c(=O)c2cc1OC)-c1nc2c(cc1C3=O)OCO2	4.12% (active)	6.34% (active)	41%	-12.4% (active)	-15.4% (active)	-2.4% (active)	39.9%	19%	-6.02% (active)	13%	3.38% (active)	25.9%	40.2%	6.41% (active)	21.9%	-30.8% (active)	-38.7% (active)	51%	13.4%
O/N=C(\CSc1nnc(-c2c[nH]c3ccccc23)n1-c1ccccc1)c1ccc(Cl)cc1	47.3%	14.3%	-49.3% (active)	-64.1% (active)	10.5%	-8.42% (active)	12.4%	21.5%	34.1%	10.2%	-30.9% (active)	6.93% (active)	11.1%	-54.5% (active)	-49% (active)	14.1%	29.5%	44.3%	-47.3% (active)
Cc1noc2c(Cc3ccc([N+](=O)[O-])cc3)nn(CC(=O)N/N=C/c3ccc(Br)cc3)c(=O)c12	87.7%	67.7%	104%	72.4%	81.5%	50.6%	98.6%	65.1%	4.46% (active)	119%	74.9%	88.7%	66%	46.4%	72.1%	89.5%	26.1%	106%	93.4%
NS(=O)(=O)c1ccc(NC(=O)CSc2ccc(-c3ccc(Cl)cc3)nn2)c(Br)c1	61.1%	-5.33% (active)	48.5%	2.17% (active)	23%	-14.4% (active)	63.6%	28.5%	19.1%	69.4%	32.5%	74.6%	29.2%	8.72% (active)	27.9%	3.43% (active)	28.4%	75.5%	85.1%
COc1cccc(-c2ccnc(/N=C(\N)Nc3ccc(S(=O)(=O)Nc4nc(C)cc(C)n4)cc3)n2)c1	98.2%	80.3%	107%	84.6%	106%	106%	91.5%	102%	101%	114%	111%	92%	98%	95.9%	104%	93.7%	95.2%	111%	114%
N#Cc1c(NC(=O)c2ccc(C(F)(F)F)cc2)sc2c1CCC(=O)C2	-56.9% (active)	-21.2% (active)	22.3%	-37.7% (active)	0.648% (active)	-57% (active)	-57.3% (active)	-41.9% (active)	-8.91% (active)	-95.3% (active)	23.1%	7.26% (active)	-54.2% (active)	-84.4% (active)	-37.6% (active)	-95.3% (active)	-89.2% (active)	-71.1% (active)	-78.5% (active)
O=c1c2ccccc2nc(COc2ccccc2)n1/N=C/c1ccc(N2CCCC2)cc1	85%	105%	91.2%	108%	105%	75.5%	81.7%	92.2%	92.8%	142%	94.7%	73.4%	115%	89.2%	115%	94.2%	93.6%	108%	101%
CSc1nc(-c2cccc(C)c2)c2cc(-c3ccccc3)n(C)c2n1	15.8%	40.7%	56.2%	37.4%	10.8%	-8.91% (active)	-11.8% (active)	26.8%	20%	18.7%	31.4%	12%	20.1%	33.1%	25.7%	17.3%	14.3%	40.5%	21%
CC(=O)c1cc(C(=O)N2c3ccccc3Sc3ccccc32)n2ccc(C)cc12	42%	40.2%	72.2%	58.6%	12.3%	38.1%	49.6%	56.9%	44.5%	67.7%	56.6%	18.7%	53.9%	46.4%	49.4%	36.5%	32.7%	31.6%	36.1%
Cc1cc(=O)oc2cc(OCCCCOc3ccc(/C=C/C(=O)Nc4ccccc4[N+](=O)[O-])cc3)ccc12	98.8%	127%	99.6%	109%	119%	130%	105%	106%	111%	124%	102%	102%	101%	102%	120%	99.8%	98.8%	111%	112%
O=C(CSc1nnc(-c2c[nH]c3ccccc23)n1-c1ccccc1)Nc1ccc(C(=O)/C=C/c2ccc(Br)cc2)cc1	81.3%	72.5%	92.1%	89.4%	104%	89.4%	76.3%	89.6%	94.8%	108%	96.4%	69.1%	98.5%	87.8%	67%	74.8%	80.5%	109%	102%
O=C(NO)c1ccc(CNc2nc(-c3ccccc3)c3ccccc3n2)cc1	-49% (active)	6.26% (active)	11%	0.931% (active)	4.48% (active)	-35.6% (active)	-30.9% (active)	12.3%	10.9%	-80.4% (active)	10.2%	9.84% (active)	-34.4% (active)	-21.8% (active)	7.8% (active)	-49% (active)	1.02% (active)	1.34% (active)	9.54% (active)
CC1(c2ccccc2)NC(=O)N(CC(=O)Nc2ccc(C(=O)/C=C/c3ccccc3)cc2)C1=O (stereo unspecified)	65.5%	45.7%	90.2%	85.9%	69.4%	50.7%	71.4%	44.3%	42.6%	76.4%	62.1%	22.4%	77.6%	67.7%	52.2%	50.9%	43.3%	63.5%	48.2%
Cc1noc2c(Cc3ccccc3)nn(CC(=O)N/N=C/c3ccc(Cl)cc3)c(=O)c12	79.1%	14.5%	96.3%	34.9%	10.4%	9.05% (active)	83.9%	20.4%	-23.9% (active)	51.8%	68.9%	93.7%	34.4%	5.74% (active)	59.8%	38.8%	67.7%	96%	94.4%
Cc1ccc2nc(-c3ccc(-c4nnc(SCC(=O)Nc5ccc(Cl)cc5)o4)cc3)[nH]c2c1	29.1%	9.53% (active)	27.6%	61.8%	6.19% (active)	84.9%	51.1%	29.1%	68.5%	46.1%	45%	18%	26.2%	10.6%	68.6%	21.4%	57%	102%	53.6%
O=[N+]([O-])c1ccc(-c2nc(-c3ccccc3)c(-c3ccccc3)n2-c2ccc(S(=O)(=O)Nc3ncccn3)cc2)cc1	23.9%	27.7%	65.7%	61.9%	31.3%	5.67% (active)	69.4%	60%	35.9%	125%	64.4%	47.1%	87.2%	43.2%	31.7%	9.39% (active)	53.9%	63.9%	40.6%
OCc1[nH]nc2cc(Nc3ncc4ccc(Br)c(OC5CCC(O)CC5)c4n3)ccc12 (stereo unspecified)	-88.8% (active)	-2.72% (active)	-17.9% (active)	0.469% (active)	2.31% (active)	20.9%	-31.2% (active)	4.04% (active)	-26% (active)	-76.9% (active)	11.6%	11.4%	-63.4% (active)	-10.2% (active)	7.67% (active)	-49.8% (active)	-83.3% (active)	-18.2% (active)	-58.9% (active)
